Results published in PubChem BioAssay (NCATS).
Inconclusive results are not listed. Calls of active or inactive are those of the source. Calls come from the whole dose curve; as a rule, active = well fitted cell-killing curve with a large enough effect; inconclusive = small, poorly fitted or top-dose-only effect, or effect the other way; inactive = flat fitted curve, though single readings scatter.

Legend:
Assay in all cases: Primary qHTS to identify gynecologic anti-cancer compounds using libraries of approved drugs and bioactive compounds (AID 1345084); note: nearly all actives have a fitted effect of over 55% in size
C33A = conditions: Gynecologic cancer cell panel viability, ATPlite luminescence, 48 h; series mostly up to 57.5 µM
Outline: (§1)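 Cell viability after 48 h drug treatment, ATPlite luminescence readout; five doses.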

CAOV3 = conditions: Gynecologic cancer cell panel viability, ATPlite luminescence, 48 h; series mostly up to 57.5 µM
Outline: as §1

CASKI = conditions: Gynecologic cancer cell panel viability, ATPlite luminescence, 48 h; series mostly up to 57.5 µM
Outline: as §1

Es-2 = conditions: Gynecologic cancer cell panel viability, ATPlite luminescence, 48 h; series mostly up to 57.5 µM
Outline: as §1

HeLa = conditions: Gynecologic cancer cell panel viability, ATPlite luminescence, 48 h; series mostly up to 57.5 µM
Outline: as §1

Hek293T = conditions: Gynecologic cancer cell panel viability, ATPlite luminescence, 48 h, control line for the selectivity index; series mostly up to 57.5 µM
Outline: as §1

JEG-3 = conditions: Gynecologic cancer cell panel viability, ATPlite luminescence, 48 h; series mostly up to 57.5 µM
Outline: as §1

OV90 = conditions: Gynecologic cancer cell panel viability, ATPlite luminescence, 48 h; series mostly up to 57.5 µM
Outline: as §1

PA-1 = conditions: Gynecologic cancer cell panel viability, ATPlite luminescence, 48 h; series mostly up to 57.5 µM
Outline: as §1

SKOV3 = conditions: Gynecologic cancer cell panel viability, ATPlite luminescence, 48 h; series mostly up to 57.5 µM
Outline: as §1
% is set by controls: 0 for no effect and ±100 for the full control effect.

CCC(=O)O[C@]1(C(=O)CCl)[C@@H](C)C[C@H]2[C@@H]3CCC4=CC(=O)C=C[C@]4(C)[C@@]3(F)[C@@H](O)C[C@@]21C
inactive: Potency (C33A) | Potency (CAOV3) | Potency (CASKI) | Potency (Es-2) | Potency (HeLa) | Potency (Hek293T) | Potency (JEG-3) | Potency (OV90) | Potency (PA-1)

Cc1nnc(NS(=O)(=O)c2ccc(N)cc2)s1
inactive: Potency (C33A) | Potency (CAOV3) | Potency (CASKI) | Potency (Es-2) | Potency (HeLa) | Potency (Hek293T) | Potency (JEG-3) | Potency (OV90) | Potency (PA-1) | Potency (SKOV3)

CCC(C)(C)c1ccc(CC(C)CN2C[C@@H](C)O[C@@H](C)C2)cc1 (stereo partly specified)
inactive: Potency (C33A) | Potency (CAOV3) | Potency (CASKI) | Potency (Es-2) | Potency (HeLa) | Potency (Hek293T) | Potency (JEG-3) | Potency (OV90) | Potency (PA-1) | Potency (SKOV3)

CCn1cc(C(=O)O)c(=O)c2cc(F)c(N3CCN(C)CC3)cc21
inactive: Potency (C33A) | Potency (CAOV3) | Potency (CASKI) | Potency (Es-2) | Potency (HeLa) | Potency (Hek293T) | Potency (JEG-3) | Potency (OV90) | Potency (PA-1) | Potency (SKOV3)

Cc1oc(=O)oc1CN1CCN(c2cc3c(cc2F)c(=O)c(C(=O)O)c2n3C(C)S2)CC1 (stereo unspecified)
inactive: Potency (C33A) | Potency (CAOV3) | Potency (CASKI) | Potency (Es-2) | Potency (HeLa) | Potency (Hek293T) | Potency (JEG-3) | Potency (OV90) | Potency (PA-1)

CCOCC(O)COc1ccc(NC(=O)CC[S+](C)C)cc1 (stereo unspecified)
inactive: Potency (C33A) | Potency (CAOV3) | Potency (CASKI) | Potency (Es-2) | Potency (HeLa) | Potency (Hek293T) | Potency (JEG-3) | Potency (OV90) | Potency (PA-1) | Potency (SKOV3)

CN1CCN(c2c(F)cc3c(=O)c(C(=O)O)cn4c3c2OCN4C)CC1
inactive: Potency (C33A) | Potency (CAOV3) | Potency (CASKI) | Potency (Es-2) | Potency (HeLa) | Potency (Hek293T) | Potency (JEG-3) | Potency (OV90) | Potency (PA-1) | Potency (SKOV3)

Cc1onc(-c2ccccc2Cl)c1C(=O)N[C@@H]1C(=O)N2[C@@H]1SC(C)(C)[C@@H]2C(=O)O
inactive: Potency (C33A) | Potency (CAOV3) | Potency (CASKI) | Potency (Es-2) | Potency (HeLa) | Potency (Hek293T) | Potency (JEG-3) | Potency (OV90) | Potency (PA-1) | Potency (SKOV3)

O=NN(CCCl)C(=O)NC1CCCCC1
inactive: Potency (C33A) | Potency (CAOV3) | Potency (CASKI) | Potency (Es-2) | Potency (HeLa) | Potency (Hek293T) | Potency (JEG-3) | Potency (OV90) | Potency (PA-1) | Potency (SKOV3)

CCOC(=O)[C@H](CCc1ccccc1)N[C@H]1CS[C@H](c2cccs2)CN(CC(=O)O)C1=O
inactive: Potency (C33A) | Potency (CAOV3) | Potency (CASKI) | Potency (Es-2) | Potency (HeLa) | Potency (Hek293T) | Potency (JEG-3) | Potency (OV90) | Potency (PA-1) | Potency (SKOV3)

CC(C)(Sc1cc(C(C)(C)C)c(O)c(C(C)(C)C)c1)Sc1cc(C(C)(C)C)c(O)c(C(C)(C)C)c1
inactive: Potency (C33A) | Potency (CAOV3) | Potency (CASKI) | Potency (Es-2) | Potency (HeLa) | Potency (Hek293T) | Potency (JEG-3) | Potency (OV90) | Potency (PA-1) | Potency (SKOV3)

CNS(=O)(=O)Cc1ccc2[nH]cc(CCN(C)C)c2c1
inactive: Potency (C33A) | Potency (CAOV3) | Potency (CASKI) | Potency (Es-2) | Potency (HeLa) | Potency (Hek293T) | Potency (JEG-3) | Potency (OV90) | Potency (PA-1)

COc1c(N2CCNC(C)C2)c(F)cc2c(=O)c(C(=O)O)cn(C3CC3)c12 (stereo unspecified)
inactive: Potency (C33A) | Potency (CAOV3) | Potency (CASKI) | Potency (Es-2) | Potency (HeLa) | Potency (Hek293T) | Potency (JEG-3) | Potency (OV90) | Potency (PA-1)

O=c1cc(O)c(Cl)c[nH]1
inactive: Potency (C33A) | Potency (CAOV3) | Potency (CASKI) | Potency (Es-2) | Potency (HeLa) | Potency (Hek293T) | Potency (JEG-3) | Potency (OV90) | Potency (SKOV3)

C[C@@H](CN1CC(=O)NC(=O)C1)N1CC(=O)NC(=O)C1
inactive: Potency (C33A) | Potency (CAOV3) | Potency (CASKI) | Potency (Es-2) | Potency (Hek293T) | Potency (JEG-3) | Potency (OV90) | Potency (PA-1) | Potency (SKOV3)

N[C@@H](C(=O)N[C@@H]1C(=O)N2C(C(=O)O)=C(Cl)CS[C@H]12)c1ccccc1
inactive: activity change, negative = cytotoxicity (C33A) 7.76% [at 11.6 µM] | activity change, negative = cytotoxicity (CAOV3) 16.8% [at 11.6 µM] | activity change, negative = cytotoxicity (CASKI) 2.82% [at 11.6 µM] | activity change, negative = cytotoxicity (Es-2) 3.68% [at 11.6 µM] | activity change, negative = cytotoxicity (HeLa) 2.57% [at 11.6 µM] | activity change, negative = cytotoxicity (Hek293T) 4.98% [at 11.6 µM] | activity change, negative = cytotoxicity (JEG-3) 1.47% [at 11.6 µM] | activity change, negative = cytotoxicity (OV90) 0.914% [at 11.6 µM] | activity change, negative = cytotoxicity (PA-1) 14.4% [at 11.6 µM] | activity change, negative = cytotoxicity (SKOV3) 12.2% [at 11.6 µM]

CCOC(=O)c1ccc(OC(=O)CCCCCN=C(N)N)cc1
inactive: Potency (C33A) | Potency (CAOV3) | Potency (CASKI) | Potency (Es-2) | Potency (Hek293T) | Potency (JEG-3) | Potency (OV90) | Potency (PA-1) | Potency (SKOV3)

O=C(O)c1cc(=O)[nH]c(=O)[nH]1
inactive: Potency (C33A) | Potency (CAOV3) | Potency (CASKI) | Potency (Es-2) | Potency (HeLa) | Potency (Hek293T) | Potency (JEG-3) | Potency (OV90) | Potency (PA-1) | Potency (SKOV3)

CC[C@H](C)C(=O)O[C@H]1C[C@@H](C)C=C2C=C[C@H](C)[C@H](CC[C@@H]3C[C@@H](O)CC(=O)O3)[C@H]21
inactive: Potency (C33A) | Potency (CAOV3) | Potency (CASKI) | Potency (Es-2) | Potency (Hek293T) | Potency (JEG-3) | Potency (OV90) | Potency (PA-1) | Potency (SKOV3)

Cn1nnc2c(C(N)=O)ncn2c1=O
inactive: Potency (C33A) | Potency (CAOV3) | Potency (CASKI) | Potency (Es-2) | Potency (Hek293T) | Potency (JEG-3) | Potency (OV90) | Potency (PA-1) | Potency (SKOV3)
